The record followed here is the OligoGym collection.
Further: reference of the scale not given here.

One assay addresses NUDT18. Kind of assay: pooled miR-30 sensor sort-seq; sequence = guide strand. To be noted: shRNA.
For the sequence TGTCTCGGGCTCACAGTGCAGC, the sensor-assay potency score (higher = more potent) is -1.13.
For the sequence AACTTTTGGGGGTTCATCCTGG, the sensor-assay potency score (higher = more potent) was -0.225.
Still for that read-out and setting: next, TTGCAGGTCTTCCTCCATCACC: -1.52.

Another assay deals with NUDT8. Described as above. To be noted: shRNA.
As to TTGTGCCTCCCGGTCAGGCGGC, the sensor-assay potency score (higher = more potent) is -1.45.
On the same count and under the same terms, under TTGGTCAGCCGGGTCGCACTTG stands -1.16; under TACAGCAGCGCCGGCACCCCAC, -1.1.
On to TGGGAAACTGACGTCGCCCTTG, for which the sensor-assay potency score (higher = more potent) is -0.952.
On the same count and under the same terms, under TTTGCGGATCATACACAGGCCG stands -0.907; under TACACCAGCAAGCACTGGCACC, -1.4; under ATCTTGGTCAGCCGGGTCGCAC, -1.97.
Still for that read-out and setting: next, ACCACATCTTGGTCAGCCGGGT: -1.55; TCAGCCGGGTCGCACTTGCCGC: -1.59; TGTGCACCACATCTTGGTCAGC: -0.734.
On the same count and under the same terms, under TGGTCAGCCGGGTCGCACTTGC stands -1.47; under TTGCGGATCATACACAGGCCGC, -1.79.

For the next assay, the target named is NUP188. The assay is described as above. To be noted: shRNA.
In turn, TAGAACAGCAATGAGGTTGTTT showed a sensor-assay potency score (higher = more potent) of 0.0605.
Still for that read-out and setting: under TAATGCTGCAGCATCTTTCGAC stands -0.404; under TACTACATAGTATATCTCCAAG, -1.14; under TACTCTAACAAGGAGGTGCAGC, -0.568.
The same measure, in the same setting: under TTTTCTTGTCCAGCTCTCCAAG stands -0.925; under TATTGATAACTGTCTGTCCTGC, -0.496; under TATCGCATGAATCAGCTCCAAG, -1.05.
Still for that read-out and setting: next, TATTGGTCTGCCTACTACCAAA: -1.79.
Take TTGCTCTTTAAACATCTTGGTT: the sensor-assay potency score (higher = more potent) is -0.993.
Same read-out and setting: under TAGGTGTCTGTGCTGTGCCGTT stands -0.606; under TTACACAGGGTACAAGTCCTTG, -0.672.
Same read-out and setting: next, TAACTCTCTCTTCCACTGCCGG: -0.922.

The target of a further assay is NUP214. Described as above. To be noted: shRNA.
Turning to TTTGTTGGACACAGCAAGCAGA, the sensor-assay potency score (higher = more potent) is -0.715.
Same read-out and setting: under TTATCAACTATTTTGTTGGGAT stands 0.33.
Turning to TAACTCTTCCAACTCCTTCTGA, the sensor-assay potency score (higher = more potent) was -0.0589.
Still for that read-out and setting: next, TTTTGTTGGGATCATCTCCGGG: -0.302; TTGACTTTGACAGCAGAGGTTG: -0.446; TTTGTTGGGATCATCTCCGGGT: -0.0183.
As to TAATGATGCTGTCTCTCCGTGC, the sensor-assay potency score (higher = more potent) is -0.651.
The same measure, in the same setting: next, TTTATCAACTATTTTGTTGGGA: 1.13; TAATCTGATCACTTTGTCGAGC: -0.175; TAGAACATCATTCACATCTTGG: -0.0154.
For the sequence TTTAGTAGGAAAAATCTGCAAG, the sensor-assay potency score (higher = more potent) is -0.492.
Same read-out and setting: under TAAAGTTCACAAATATCTCTGG stands 0.255.
